Records with an inconclusive call do not appear. Calls of active or inactive are those of the source.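 How the source made its calls, unless noted: active means inhibition over a set limit, the all-compound mean plus 3 SD, in both replicate runs; inconclusive means over that limit in just one replicate run; inactive means at or under that limit in both runs.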

Assay [1] is described as follows: reducers of endogenous Her2 protein level, primary screen, SKBR3 breast tumor cells, AlphaScreen, ATP viability (AID 461;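 active means Her2 level under about 52% in both replicate screens, with viability over 70% of control, limit read from the data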;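 on Her2 level: lower value means less Her2 protein in the cells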;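 on viability: percent of carrier control wells set as 100% viability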). The settings on record: 18-24 h, measured here: SKBR3 viability, ATP luminescence, at 10 µM.
Assay [2] addresses Receptor tyrosine-protein kinase erbB-2 (Homo sapiens) (UniProt P04626). The assay is described as above. The settings on record: 18-24 h, at 10 µM, stronger effect = lower value.
A short description of assay [3]: SK-BR-3 cell growth inhibitors, pilot screen, 24 h, human (AID 572;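 active means viability at or below 10% of carrier control in both of two separate runs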;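 further: compound exposure lasted between 18 and 24 h rather than exactly 24 h; 100% = carrier-treated control wells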). The settings on record: SK-BR-3 viability, CellTiter-Glo luminescence, at 10 µM, stronger effect = lower value.
Assay [4] in a line: HUVEC growth inhibition – cell-based, human, primary screen (AID 575;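 active means viability at or below 30% in both replicate assays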;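 further: 100% = median of untreated cell wells with 0.1% DMSO on each plate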). The note with it: HUVEC proliferation, CellTiter-Glo luminescence, 72 h; at 10 µM; stronger effect = lower value.
A short description of assay [5]: growth inhibitors of H69AR lung tumor, primary screen, human, duplicate replicates (AID 580;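 active means viability at or under a set limit in both replicates, limit being median viability minus 3 SD, cut at about 48% in these data, passing the limit was not always enough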;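 further: 100% = mean luminescence of untreated wells and 0% = no signal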). The note with it: H69AR lung tumor cells viability, ATP luminescence, 72 h; at 10 µM; stronger effect = lower value.
A short description of assay [6]: reversal of MRP1-mediated doxorubicin resistance, pilot screen, H69AR cells, doxorubicin co-treatment (AID 601;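 active means viability loss from added drug above about 55%, and viability with drug at most 40%, in both replicates, limit read from the data, passing the limit was not always enough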). The settings on record: CellTiter-Glo, 72 h, at 10 µM; for differential viability (reversal): stronger effect = higher value.
Assay [7] in a line: 384-well plate pilot, post-Golgi transport modulator project, inhibition of yeast transport mutant growth (AID 636; in the data active means inhibition above about 31%). The note with it: absorbance 615 nm, about 18 h, stronger effect = higher value.
Assay [8] in a line: growth suppression of yeast trafficking mutant, preliminary HTS, modulators of trafficking downstream of Golgi apparatus project, 1536-format plate, OD 615 nm (AID 637; in the data active means inhibition above about 30%). The note with it: yeast transport mutant growth, absorbance 615 nm, 18 h; stronger effect = higher value.
The nature of assay [9]: OD615 S. cerevisiae growth inhibition, permissive medium, pilot counter-assay, permissive growth control for S. cerevisiae lifespan shortening project (AID 705;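 active means growth inhibition above 25% in both replicates, a cutoff set 3 SD above the mean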). The note with it: OD615, 24 h, at 10 µM, stronger effect = higher value.
The nature of assay [10]: Restrictive medium S. cerevisiae growth inhibition, OD615, pilot screen of yeast lifespan reduction project, restrictive growth control (AID 706;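 active means growth inhibition above a set limit, 3 SD over mean compound inhibition, in both replicates, cut at about 43% in these data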;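 further: modified DeaD lifespan yeast strain shifted to restrictive glucose medium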). The note with it: OD615, 48 h, at 10 µM, stronger effect = higher value.
A short description of assay [11]: viability gain of MRP-1-high H69AR cells under doxorubicin, pilot screen, MRP-1 activator project, CellTiter-Glo, duplicate (AID 807;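 active means viability increase at or above a cutoff of the median across tested compounds plus 3 SD, cut at about 8.5% in these data, passing the limit was not always enough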;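 further: compound pretreatment 18-22 h then 72 h combined with doxorubicin; 0% = doxorubicin alone and 100% = vehicle without doxorubicin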). The note with it: H69AR viability with doxorubicin, CellTiter-Glo luminescence; at 10 µM; stronger effect = higher value.
Assay [12] in a line: growth suppression of beta-catenin knockout HCT116, pilot screen, human colon tumor cells (AID 823;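 active means cell viability at or below a set limit in both duplicate runs, the limit being the all-compound median minus 4 SD, cut at about 23% in these data, passing the limit was not always enough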;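 further: 0% = wells killed by 20 µM Hyamine and 100% = untreated DMSO cell wells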). The settings on record: CellTiter-Glo, 60 h, at 10 µM, stronger effect = lower value.
A short description of assay [13]: growth suppression of PTEN-deleted HCT116, pilot screen, cell-based, HCT116 clonal line, CellTiter-Glo (AID 824;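 active means viability at or below 27.92% in each of two runs, the all-compound median minus 4 SD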;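 further: 0% = 20 µM Hyamine control and 100% = vehicle cell control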). The settings on record: 60 h, at 10 µM, stronger effect = lower value.
Assay [14] in a line: inhibitors of the yeast RAM network, pilot screen, dse1pr::URA3 reporter, 5-FOA selection (AID 869).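 Further: 0% = DMSO wells with no growth and 100% = 10 µM 1-NA-PP1 with full growth; RAM network block rescues cells from 5-FOA so hits raise OD615 growth.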 The note with it: S. cerevisiae dse1pr::URA3 5-FOA growth, OD615, 2 d; at 10 µM; stronger effect = higher value; strain carries analog-sensitive mutant Cbk1 kinase.
Assay [15] in a line: RAM signaling pathway blockade in yeast – S. cerevisiae, Pdr1DBD-CYC8 efflux-inhibited sensitized strain, primary screen (AID 1298;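 active means RAM network inhibition above 8.4% in each of two replicates, 3 SD over the compound average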;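 further: 0% = DMSO untreated cells without growth and 100% = 10 µM 1-NA-PP1 full growth; higher means more yeast growth rescued from 5-FOA killing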). The settings on record: S. cerevisiae cbk1-as DSE1-URA3 strain, 5-FOA growth OD615, 2 d; at 50 µM; stronger effect = higher value.
The mark [16] stands for this setting: H69AR cells + 2 uM doxorubicin, measured here: viability with 2 uM doxorubicin, stronger effect = lower value.
Setting [17] is: H69AR cells, compound alone cytotoxicity.

Chain of Receptor tyrosine-protein kinase erbB-2 (Homo sapiens) (P04626 whole entry, looked up): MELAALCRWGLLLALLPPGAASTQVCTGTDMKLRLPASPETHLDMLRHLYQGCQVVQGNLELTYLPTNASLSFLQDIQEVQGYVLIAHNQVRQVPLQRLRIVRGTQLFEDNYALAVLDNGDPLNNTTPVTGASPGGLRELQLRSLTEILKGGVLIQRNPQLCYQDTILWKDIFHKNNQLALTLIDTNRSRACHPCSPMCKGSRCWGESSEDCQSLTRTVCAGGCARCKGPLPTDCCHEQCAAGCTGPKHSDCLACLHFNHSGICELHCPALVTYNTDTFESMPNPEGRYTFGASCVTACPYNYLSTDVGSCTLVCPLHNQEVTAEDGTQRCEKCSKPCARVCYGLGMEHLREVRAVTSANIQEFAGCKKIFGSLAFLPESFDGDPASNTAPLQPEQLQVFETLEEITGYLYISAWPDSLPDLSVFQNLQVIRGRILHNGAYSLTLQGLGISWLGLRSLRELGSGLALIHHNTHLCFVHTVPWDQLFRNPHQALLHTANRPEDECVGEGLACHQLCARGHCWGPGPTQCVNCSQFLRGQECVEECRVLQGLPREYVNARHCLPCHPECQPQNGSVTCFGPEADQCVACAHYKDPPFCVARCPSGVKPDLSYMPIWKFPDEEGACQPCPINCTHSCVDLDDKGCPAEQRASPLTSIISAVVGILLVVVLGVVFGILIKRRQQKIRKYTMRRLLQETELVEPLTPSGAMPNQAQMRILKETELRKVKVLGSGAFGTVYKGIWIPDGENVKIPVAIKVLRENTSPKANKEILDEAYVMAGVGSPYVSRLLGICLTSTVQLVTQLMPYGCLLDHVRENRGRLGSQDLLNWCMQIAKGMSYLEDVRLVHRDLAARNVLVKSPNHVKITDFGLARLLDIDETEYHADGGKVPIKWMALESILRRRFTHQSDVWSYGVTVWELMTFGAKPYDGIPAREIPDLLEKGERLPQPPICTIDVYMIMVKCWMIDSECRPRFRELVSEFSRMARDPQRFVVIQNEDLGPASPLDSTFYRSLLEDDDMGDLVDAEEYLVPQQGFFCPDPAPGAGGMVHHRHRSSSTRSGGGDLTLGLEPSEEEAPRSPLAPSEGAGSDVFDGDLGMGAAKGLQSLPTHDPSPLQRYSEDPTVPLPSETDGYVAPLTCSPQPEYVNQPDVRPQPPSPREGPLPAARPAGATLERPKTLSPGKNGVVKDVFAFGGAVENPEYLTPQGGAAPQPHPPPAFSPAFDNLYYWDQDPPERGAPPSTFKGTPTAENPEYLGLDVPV

`O=C(COc1ccc(=O)n(-c2ccccc2)n1)Nc1ccccc1`: the viability in assay [1] was 96%; in assay [3] it was 96% (inactive); in assay [4], 102% (inactive); in [5], 98.8% (inactive); in assay [6] (setting [16]) it was 92.4%; in assay [6] (setting [17]), 98.8%. Moreover, the figures for the viability in assay [12] and in assay [13] were 109% (inactive) and 98.6% (inactive), respectively. Moreover, the Her2 level in assay [2] is 95.5% (inactive). The differential viability (reversal) in assay [6] (H69AR cells + 2 uM doxorubicin) was 6.32% (inactive). The inhibition in [7] was -4.4% (inactive); in assay [8], 0.82% (inactive); in assay [14] it was 2.81% (inactive). For the same molecule, the values for the growth inhibition in assay [9] and in [10] were -1.58% (inactive) and 9.99% (inactive), respectively. The viability increase in [11] is -1.83% (inactive). In addition, in [15], the RAM network inhibition was 1.04% (inactive).

In the case of `COC(=O)C1=C(C)NC2=C(C(=O)CCC2)C1c1coc2ccccc2c1=O` (stereo not given), the viability in assay [1] is 91%; in assay [3], 91% (inactive); in assay [4] it was 97.7% (inactive); in [5] it was 93% (inactive); in assay [6] (setting [16]) it was 90.9%; in assay [6] (setting [17]) it was 93%. The viability was 89.4% (inactive) in assay [12] and 90.1% (inactive) in assay [13]. For the same molecule, the Her2 level in assay [2] is 81% (inactive). Moreover, in assay [6] (H69AR cells + 2 uM doxorubicin), the differential viability (reversal) was 2.12% (inactive). Moreover, the inhibition in [7] is -3.97% (inactive); in [8], -1.5% (inactive); in assay [14] it was 2.04% (inactive). In addition, the growth inhibition was -7.39% (inactive) in assay [9] and 6.02% (inactive) in assay [10]. Also, the viability increase in assay [11] is -4.25% (inactive). The RAM network inhibition in assay [15] is 1.39% (inactive).

For the molecule `COc1ccc(-c2nc(CSCC(=O)N3CCc4ccccc4C3)c(C)o2)cc1OC`, the viability is 88.5% in assay [1]; 88.5% (inactive) in assay [3]; 93.8% (inactive) in assay [4]; 92.6% (inactive) in [5]; 92.4% in [6] (setting [16]); 92.6% in assay [6] (setting [17]). The viability was 93.9% (inactive) in assay [12] and 89.8% (inactive) in assay [13]. Besides, the Her2 level in assay [2] is 69.5% (inactive). Besides, in assay [6] (H69AR cells + 2 uM doxorubicin), the differential viability (reversal) was 0.215% (inactive). The inhibition in [7] was -0.38% (inactive); in assay [8], -0.5% (inactive); in [14], -0.395% (inactive). Further, the growth inhibition is 13.3% (inactive) in assay [9] and 33.4% (inactive) in assay [10]. Also, the viability increase in assay [11] is -3.15% (inactive). Besides, the RAM network inhibition in assay [15] was 3.92% (inactive).

With `Cc1noc(/C=C/N(C)C)c1S(=O)(=O)N1CCCC(C(=O)NCCC2=CCCCC2)C1` (stereo not given), the viability was 94.5% in [1]; 94.5% (inactive) in assay [3]; 79.7% (inactive) in [4]; 104% (inactive) in [5]; 88.7% in assay [6] (setting [16]); 104% in assay [6] (setting [17]). The figures for the viability in assay [12] and in assay [13] were 92.1% (inactive) and 72.8% (inactive), respectively. Moreover, the Her2 level in assay [2] was 79% (inactive). Moreover, in [6] (H69AR cells + 2 uM doxorubicin), the differential viability (reversal) is 15.8% (inactive). For the same molecule, the inhibition is -1.87% (inactive) in assay [7], -1.31% (inactive) in assay [8] and 1.23% (inactive) in [14]. Moreover, the growth inhibition was -0.38% (inactive) in assay [9] and -11.2% (inactive) in [10]. For the same molecule, the viability increase in assay [11] is 2.75% (inactive). Also, in assay [15], the RAM network inhibition was 6.39% (inactive).

With `COC(=O)CN1C(=O)C(O)(CC(=O)c2ccc(Cl)cc2)c2ccccc21` (stereo not given), the viability in [1] was 87.5%; in assay [3] it was 87.5% (inactive); in assay [4] it was 94.4% (inactive); in assay [5], 70.5% (inactive); in assay [6] (setting [16]), 91.8%; in [6] (setting [17]), 70.5%. The viability in assay [12] was 87.3% (inactive); in [13], 91.5% (inactive). Further, in [2], the Her2 level is 88.5% (inactive). The differential viability (reversal) in [6] (H69AR cells + 2 uM doxorubicin) is -21.3% (inactive). For the same molecule, the results for the inhibition in [7], in [8] and in [14] were -6.8% (inactive), 5% (inactive) and 1.81% (inactive), respectively. The growth inhibition in [9] is -0.49% (inactive); in assay [10], -8.47% (inactive). The viability increase in assay [11] is -3.44% (inactive). Also, the RAM network inhibition in assay [15] is 0.35% (inactive).

Source of the values: PubChem BioAssay.
